A selection: hits, their analogues and other compounds. The true share with any hit is near 1.5%.
PrP UTR inh = suppresses PrP 5' UTR mRNA reporter expression | inhibition, % (test concentration not listed) | AID 488862 | cell-based PrP 5' UTR mRNA reporter, plate reader | actives 0.35% (n = 340,000); in the data active = inhibition above about 52%; note: 0 = median of the neutral control wells
3CLpro inhibitor = SARS-CoV 3CLpro protease inhibition. AID 1706. P0C6X7. actives 0.14% (n = 290,000). inhibition, % at 6 µM. recombinant SARS-CoV 3CLpro, quenched FRET peptide cleavage; in the data active = inhibition above about 12%
VHR inh abs = inhibitors of human VHR1 phosphatase (DUSP3). AID 1654. actives 0.52% (n = 290,000). recombinant VHR phosphatase, pNPP absorbance. inhibition, % at 13.3 µM; in the data active = inhibition above about 50%
Target sequence (P51452 whole entry, looked up): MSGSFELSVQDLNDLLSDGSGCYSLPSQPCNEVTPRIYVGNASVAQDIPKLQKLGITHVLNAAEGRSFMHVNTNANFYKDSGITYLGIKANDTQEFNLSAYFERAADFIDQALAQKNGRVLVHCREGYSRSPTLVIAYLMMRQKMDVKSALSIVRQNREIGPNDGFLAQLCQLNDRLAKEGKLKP
MazEF act = activators of E. coli MazEF toxin-antitoxin RNase; actives 0.32% (n = 350,000); P0AE70; AID 504720; FAM/BHQ RNA-DNA oligo cleavage fluorescence, 5 h; activation, % at 20 µM; in the data active = activation above about 50%
Target sequence (P0AE70 whole entry, looked up): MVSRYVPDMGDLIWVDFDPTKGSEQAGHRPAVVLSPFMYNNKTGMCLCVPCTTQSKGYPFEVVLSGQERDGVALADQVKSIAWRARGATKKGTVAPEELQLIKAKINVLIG
PrPC TRFRET = inhibitors of human cell surface prion protein PrPC. TR-FRET read-out. actives 0.43% (n = 370,000). inhibition, % at 13.8 µM. P04156; in the data active = inhibition above about 24%; note: 0% = median of the test wells and 100% = reference compound wells
Mtb hypoxia rep = Mtb hypoxia fluorescent reporter inhibition. actives 0.1% (n = 300,000). M. tuberculosis hypoxia-regulated fluorescent reporter, fluorescence. fluorescence inhibition, % (concentration not given with the values). AID 1159583; in the data active = fluorescence inhibition mostly above about 23%, no sharp cut-off; inactive = mostly below about 17%
Numbers without * were called inactive; i = inactive; x = no result shown; + = active, no number.

SMILES | PrP UTR inh | 3CLpro inhibitor | VHR inh abs | MazEF act | PrPC TRFRET | Mtb hypoxia rep
N#CC(=NNc1cccc(C(F)(F)F)c1)C(=O)c1csc(-c2cccnc2)n1 | x | x | x | x | x | 44.1*
CCOC(=O)C1C2COc3ccc(Br)cc3C2N2C(=O)c3cc(OC)c(OC)cc3NC(=O)[C@@]12C (stereo partly specified) | x | x | x | x | x | -4.7
CC(/C=C1\SC(=S)N(NC(=O)c2ccc(C)cc2)C1=O)=C\c1ccccc1 | -13.8 | -0.5 | 19.7 | -6.7 | x | 7.7
Cc1cc(C)n(-c2cc(C(=O)O)cc(C(=O)O)c2)n1 | -52.5 | 3.0 | 53.0* | 8.0 | 8.9 | -6.5
Cc1cccc(NC(=O)N2CCCC2)c1 | -37.7 | 0.3 | 51.7* | 0.7 | -0.9 | 3.0
CCOC(=O)c1c(NC(=O)CN2C(=O)N(C)C3(CCCCC3)C2=O)sc(C(=O)N(C)C)c1C | -9.3 | x | x | 4.9 | 6.3 | 24.7*
Cc1ccc(-c2nnc(CSc3nc4cc5c(cc4cc3C)OCO5)o2)cc1 | 1.5 | 1.8 | 10.0 | 436.6* | 3.0 | 0.9
Cc1cccc(-c2oc3ccc(-c4ccc5c(c4)OCO5)cc3c2C=Cc2ccc(N)cc2)c1 | x | x | x | x | x | 5.3
Cn1c(=O)c(C(=O)NCc2ccccc2Cl)c(O)c2ccccc21 | -13.0 | 5.0 | 11.4 | 53.8* | -5.5 | 8.3
Nc1nc(SCC(=O)N2CCCc3ccccc32)n(-c2ccccc2)n1 | -5.7 | -4.3 | 50.3* | 1.0 | 11.8 | 11.0
Cc1nc(NC(=O)/C=C/c2ccccc2)sc1C(=O)N(C)C | -58.8 | -1.3 | 13.5 | 4.5 | -7.5 | 8.3
Cc1ccc(OCC(=O)NC(C)c2ccc(Cl)c(Cl)c2)c([N+](=O)[O-])n1 (stereo unspecified) | -2.0 | 4.3 | 52.0* | -4.9 | 10.3 | -2.2
CC(=O)c1sc(NC(=O)C2COc3ccccc3O2)nc1C (stereo unspecified) | 32.4 | -6.1 | 24.9 | 7.3 | 40.5* | -0.2
CC1=C(C(=O)Nc2cc(C(=O)N(C)Cc3ccccc3)ccc2C)SCCO1 | -17.3 | 2.8 | 52.5* | 5.9 | -4.5 | 1.6
Cc1cc(C(=O)Nc2ccc(F)cc2C)n(-c2ccccc2)n1 | -18.4 | -0.1 | 12.5 | 8.7 | -5.3 | 1.3
COc1cc(C=NNc2ccc(Cl)nn2)cc(OC)c1O | x | x | x | x | x | -2.5
COc1ccc(N(C(=O)CCl)C(C(=O)NC2CCCCC2)c2cccnc2)cc1 (stereo unspecified) | -10.7 | 21.2* | 4.0 | 18.4 | -1.3 | x
CN1CC2C3C(=O)N(C)C(=O)C3[C@](Cc3ccccc3)(C1=O)N2C(=O)c1ccc(F)cc1 (stereo partly specified) | x | x | x | x | x | -0.6
CCc1nnc(NC(=O)CSc2sc3c(O)cc(=O)[nH]c3c2C#N)s1 | -6.1 | -8.2 | -2.3 | 8.7 | 20.8 | 3.9
CCOC(=O)[C@]12Cc3cc(Cl)ccc3[C@H]1N(C1CCCCC1)C(=O)c1cc(OC)ccc12 | x | x | x | x | 46.8* | x
COc1ccc(NS(=O)(=O)c2ccc(N3CCOCC3)c(N)c2)cc1 | -5.6 | x | x | 2.0 | 14.9 | 28.5*
O=C(Nc1ccc(C(=O)N2CCOCC2)cc1)c1cnn2c(C(F)F)cc(-c3ccccc3)nc12 | -3.3 | 0.5 | -2.8 | 66.3* | -8.8 | 0.2
CC(C)(C)c1csc(NC(=O)Cc2cccs2)n1 | -3.8 | -2.8 | 1.1 | 4.9 | 4.1 | 8.5
CC[C@@]12C(=O)N(c3cccc(Cl)c3)C(=O)N1C(c1ccc(Br)cc1)C1C(=O)N(C(C)(C)C)C(=O)C12 (stereo partly specified) | x | x | x | x | x | 5.9
Cc1cccn2c(=O)c3cc(C(=O)NCCN4CCOCC4)c(=N)n(CCCN4CCOCC4)c3nc12 | -23.6 | -6.1 | 55.2* | -3.8 | -36.7 | -12.2
SMILES | PrP UTR inh | 3CLpro inhibitor | VHR inh abs | MazEF act | PrPC TRFRET | Mtb hypoxia rep
O=C(Nc1ccc(N2CCOCC2)cc1)c1cccc(-n2cnnc2)c1 | -10.6 | -1.0 | 53.4* | -1.0 | 3.5 | 2.6
CC(=O)Nc1ccc(Nc2nc(-c3cc4ccccc4oc3=O)cs2)cc1 | -73.6 | 1.2 | 3.6 | 63.4* | 6.8 | 12.2
CCN(CC)c1ccc2cc(-c3nnc(-c4ccccc4)o3)c(=O)oc2c1 | -50.6 | -6.8 | 4.2 | 900.0* | -8.0 | x
CC/C(=N\NC(=O)C1CCCC1)c1ccc(Br)cc1 | -6.2 | -2.7 | 50.2* | 4.2 | -3.2 | x
N=C1C(c2nc3ccccc3c(=O)[nH]2)=C(O)CN1c1ccccc1 | x | 1.1 | 15.8 | x | x | x
CCOC(=O)c1cccc(C2=CC(=O)CC(c3ccc(Cl)cc3)C2)c1 (stereo unspecified) | x | x | x | x | x | 2.1
Cc1cccc2c1ncc1c(=O)n(-c3ccccc3)[nH]c12 | -44.0 | 0.4 | 56.9* | 4.9 | -0.1 | 2.3
O=C(Nc1ccc(F)cc1F)c1cccn1-c1ncc(C(F)(F)F)cc1Cl | -14.2 | 5.8 | 22.8 | -5.8 | 14.5 | 2.5
O=C(NN=Cc1cn(-c2ccccc2)nc1-c1cccnc1)c1ccccc1 | x | x | x | x | x | -3.5
CC(C)Oc1ccccc1C1CC(=O)Nc2c1c(=O)n(C)c(=O)n2C (stereo unspecified) | x | -3.5 | 58.7* | x | x | 3.1
CC(CC(=O)Nc1cc(Cl)ccc1Cl)=NNC(=O)COc1cccc(C)c1 | x | x | x | x | x | 12.3
CCn1c(=O)c(C(=O)NCc2ccccc2Cl)c(O)c2ccccc21 | -5.1 | 1.7 | -7.4 | -3.3 | -1.9 | -4.0
Cn1c(=O)c(C(=O)NC2CCCCCC2)c(O)c2ccccc21 | -22.4 | 3.8 | 59.7* | 0.3 | 2.9 | 4.6
CSc1ncc(Cl)c(C(=O)NCc2cccnc2)n1 | -13.8 | 2.8 | 52.0* | 2.5 | 6.0 | 4.5
Cc1ccc(NS(=O)(=O)c2ccc(NC(=O)c3cccs3)cc2)cc1 | -4.6 | 8.2 | 35.3 | 73.6* | 3.1 | -0.9
CCCC1Cc2ccccc2N1C(C)=O (stereo unspecified) | x | x | x | x | x | -0.3
Oc1cc2c(cc1O)[C@H]1c3ccc(O)c(O)c3OC[C@@]1(O)C2 | -21.6 | x | x | 231.3* | 12.9 | x
CCOc1ccc(N2CC(O)=C(c3nc4ccccc4c(=O)[nH]3)C2=N)cc1 | -30.2 | -2.5 | 55.5* | -23.2 | 3.7 | 11.0
COc1cccc(CNC(=O)CN(c2cc(C)cc(C)c2)S(=O)(=O)c2c(C)noc2C)c1 | 21.8 | -0.3 | 21.1 | 2.5 | -1.8 | x
CC(C)NC(=O)Nc1ccc2c(c1)C(=O)N(C(C)CO)CC(C)C(CN(C)S(=O)(=O)c1ccc(F)cc1)O2 (stereo unspecified) | x | x | x | x | x | 15.0
COc1cccc(C=NNC(=O)c2ccc(Cn3cc(Br)c([N+](=O)[O-])n3)o2)c1O | x | x | x | x | x | 3.6
COc1cc(/C=N/NC(=O)c2ccc(COc3cc(C)ccc3C(C)C)cc2)cc(OC)c1O | 6.9 | 2.2 | 4.6 | -3.7 | 1.9 | x
O=c1oc(C(O)c2ccccc2)cc2ccccc12 (stereo unspecified) | x | x | x | x | x | 11.6
Cc1cc(C)nc(N=C(NC(=O)Nc2cccc(Cl)c2)Nc2ccccc2)n1 | x | x | x | x | x | -2.0

Bioassay records deposited in PubChem by several laboratories.
